The source of these data is PubChem BioAssay AID1611 (NINDS Approved Drug Screening Program, 2009).

This assay can be described thus: inducers of human heat shock response, cell-based, HSE luciferase (AID 1611). The following applies: human cells, HSE-luciferase heat shock reporter; stronger effect = higher value.
For the molecule `CN1CCC(=C2c3ccccc3CC(=O)c3sccc32)CC1`, the fold change is 1.41.

For `CCN(CC)CCOC(=O)C(c1ccccc1)C1CCCCC1` (stereo not given), the fold change was found to be 1.12.

Take `O=C(Cn1ccnc1[N+](=O)[O-])NCCO`: the fold change came out at 0.93.

`NC(N)=NC(=O)c1nc(Cl)c(N)nc1N`: the fold change amounted to 0.89.

Regarding `CCOC(N)=O`, the fold change was 0.87.

Consider `OCC(O)CN1CCN(c2ccccc2)CC1` (stereo not given), for which the fold change is 0.82.

For the molecule `CC[C@H]1CN2CCc3cc(OC)c(OC)cc3C2C[C@@H]1CC1NCCc2cc(OC)c(OC)cc21` (stereo not given in full), the fold change is 0.89.

As for `COCCc1ccc(OCC(O)CNC(C)C)cc1` (stereo not given), the fold change came to 0.6.

For `CSc1ccc2c(c1)N(CCC1CCCCN1C)c1ccccc1S2` (stereo not given), the fold change is 0.58.

Turning to `Cc1cc(C(C)(C)C)cc(C)c1CC1=NCCN1`, the fold change was found to be 1.28.

As for `CC(C[N+](C)(C)C)OC(N)=O` (stereo not given), the fold change is 0.9.

As to `O=c1cc[nH]c(=S)[nH]1`, the fold change turned out to be 0.78.

`CN(C)CCC(c1ccccc1)c1ccccn1` (stereo not given): the fold change is 1.7.

For the molecule `C=CCc1ccccc1OCC(O)CNC(C)C` (stereo not given), the fold change came to 1.15.

As for `CC[C@]12CCCN3CCc4c(n(c5ccccc45)[C@](O)(C(=O)OC)C1)[C@@H]32`, the fold change was 1.14.

As to `CCN(CC)CCOC(=O)C1(C2CCCCC2)CCCCC1`, the fold change is 0.64.

For `COc1c2occc2c(OC)c2c(=O)cc(C)oc12`, the fold change is 0.96.

As for `COc1ccc2cc([C@H](C)C(=O)O)ccc2c1`, the fold change amounted to 0.71.

Regarding `NCC(O)CC(=O)O` (stereo not given), the fold change is 0.94.

For the molecule `CC(=O)Oc1ccc2c(c1)CCC1C2CC[C@@]2(C)C1CC[C@@H]2OC(C)=O` (stereo not given in full), the fold change was 1.07.

As to `COc1ccc(C2Sc3ccccc3N(CCN(C)C)C(=O)C2OC(C)=O)cc1` (stereo not given), the fold change came to 0.53.

Consider `CC(=O)O[C@]1(C(C)=O)CCC2C3C=C(Cl)C4=CC(=O)[C@@H]5C[C@@H]5[C@]4(C)C3CC[C@@]21C` (stereo not given in full), for which the fold change came out at 9.01.

In the case of `CC[C@H](C)C(=O)O[C@H]1CCC=C2C=C[C@H](C)C(CCC3C[C@@H](O)CC(=O)O3)[C@H]21` (stereo not given in full), the fold change came to 1.15.

For the molecule `O=C1CCC(N2C(=O)c3ccccc3C2=O)C(=O)N1` (stereo not given), the fold change was determined as 0.89.

`CCn1cc(C(=O)O)c(=O)c2cc(F)c(N3CCNCC3)cc21`: the fold change came out at 1.06.

In the case of `COc1ccc2c(c1)c(CC(=O)O)c(C)n2C(=O)c1ccc(Cl)cc1`, the fold change is 0.9.

Regarding `CCC1(C)CC(=O)NC1=O` (stereo not given), the fold change came to 1.19.

For the molecule `CC(=C(CCOP(=O)(O)O)SC(=O)c1ccccc1)N(C=O)Cc1cnc(C)nc1N`, the fold change was found to be 0.96.

On to `NNC(=O)c1ccncc1`, for which the fold change amounted to 0.48.

Consider `CC12CC3CC(C)(C1)CC(N)(C3)C2`, for which the fold change was 0.96.

On to `CN(C)CCC=C1c2ccccc2C=Cc2ccccc21`, for which the fold change was determined as 0.63.

Turning to `CC(Cc1cccc(C(F)(F)F)c1)NCCOC(=O)c1ccccc1` (stereo not given), the fold change was found to be 1.03.

In the case of `NCCCCC(N)C(=O)NC(Cc1ccc(O)cc1)C(=O)NC(CCCCN)C(=O)O` (stereo not given), the fold change came out at 0.95.

For the molecule `CN(Cc1cnc2nc(N)nc(N)c2n1)c1ccc(C(=O)N[C@@H](CCC(=O)O)C(=O)O)cc1`, the fold change stood at 0.91.

`CC1(C)O[C@@H]2CC3C4C[C@H](F)C5=CC(=O)C=CC5(C)C4C(O)CC3(C)[C@]2(C(=O)CO)O1` (stereo not given in full): the fold change was 1.4.

Consider `CO[C@@H]1[C@@H](O[C@@H]2O[C@H](C)[C@@H](O[C@H]3C[C@@](C)(O)[C@H](O)[C@H](C)O3)[C@H](N(C)C)[C@H]2O)[C@@H](CC=O)C[C@@H](C)[C@@H](O[C@H]2CC[C@H](N(C)C)[C@@H](C)O2)/C=C/C=C/C[C@H](C)OC(=O)C[C@H]1O`, for which the fold change was found to be 62.6.

For `Cc1onc(-c2ccccc2)c1C(=O)NC1C(=O)N2[C@@H]1SC(C)(C)[C@@H]2C(=O)O` (stereo not given in full), the fold change was determined as 1.85.

As for `CCC(=O)c1ccc2c(c1)N(CC(C)N(C)C)c1ccccc1S2` (stereo not given), the fold change is 0.88.

Regarding `CC(C)CC1NC(=O)CNC1=O` (stereo not given), the fold change was 0.55.

Regarding `O=C(O)c1cc2cc(Cc3cccnc3)ccc2o1`, the fold change amounted to 0.83.
